Assay outcomes (PubChem)
CRFR2-BP antag: CRF-BP/CRF-R2 complex antagonism. HEK293 CRF-R2/CRF-BP, CRF-induced calcium fluorescence. inhibition, % at 11.8 µM. 350,000 tested, 0.59% active;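 active = inhibition of the ligand-induced calcium signal above about 50% at the single tested concentration, limit read from the data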
cardiac RTF act: cardiac RTF calcium sensitization; P19429+P45379; IANBD-labeled TnC RTF fluorescence at EC20 calcium; 0% EC20 calcium, 100% full calcium; activation, % at 7.2 µM; 340,000 tested, 0.24% active; AID 493008;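 active = activation above the mean over all tested compounds plus 3 SD, cut at about 30% in these data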;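 also: rise in fluorescence read as greater calcium sensitivity of cardiac thin filaments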
CRFR2-BP ag: CRF-BP/CRF-R2 complex agonism. HEK293 CRF-R2/CRF-BP, calcium dye fluorescence (FLIPR); percent of saturating CRF peptide response. activation, % at 13.2 µM. 350,000 tested, 0.46% active. AID 588473;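 active = activation of at least 50%, plus an integration ratio under a set limit after plate pattern correction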;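 also: plate controls were neutral control wells without compound for no effect and CRF at EC100 for full effect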
RTF Ca sens inh: cardiac RTF calcium desensitization | 340,000 tested, 0.12% active | AID 493244 | inhibition, % at 7.15 µM | P19429+P45379 | IANBD-labeled cardiac RTF, Ca2+ fluorescence;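 active = inhibition above the mean inhibition of all tested compounds plus 3 SD, cut at about 17% in these data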;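 also: assay run at fixed EC70 calcium of 1.6 mM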
IDE cell inh: inhibits human insulin-degrading enzyme in HEK cells; inhibition, % at 5.59 µM; P14735; FAbetaB cleavage, fluorescence polarization; 320,000 tested, 0.41% active;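 active = percent inhibition above the average of all tested compounds plus 3 SD, set per screening campaign, cut at about 16% in these data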;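 also: IDE supplied by intact live HEK cells; FP after avidin binding of uncleaved biotin substrate so inhibition keeps polarization high; 0% = DMSO wells and 100% = 60 µM reference IDE inhibitor Ii1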
Target sequence (P14735 whole entry, looked up): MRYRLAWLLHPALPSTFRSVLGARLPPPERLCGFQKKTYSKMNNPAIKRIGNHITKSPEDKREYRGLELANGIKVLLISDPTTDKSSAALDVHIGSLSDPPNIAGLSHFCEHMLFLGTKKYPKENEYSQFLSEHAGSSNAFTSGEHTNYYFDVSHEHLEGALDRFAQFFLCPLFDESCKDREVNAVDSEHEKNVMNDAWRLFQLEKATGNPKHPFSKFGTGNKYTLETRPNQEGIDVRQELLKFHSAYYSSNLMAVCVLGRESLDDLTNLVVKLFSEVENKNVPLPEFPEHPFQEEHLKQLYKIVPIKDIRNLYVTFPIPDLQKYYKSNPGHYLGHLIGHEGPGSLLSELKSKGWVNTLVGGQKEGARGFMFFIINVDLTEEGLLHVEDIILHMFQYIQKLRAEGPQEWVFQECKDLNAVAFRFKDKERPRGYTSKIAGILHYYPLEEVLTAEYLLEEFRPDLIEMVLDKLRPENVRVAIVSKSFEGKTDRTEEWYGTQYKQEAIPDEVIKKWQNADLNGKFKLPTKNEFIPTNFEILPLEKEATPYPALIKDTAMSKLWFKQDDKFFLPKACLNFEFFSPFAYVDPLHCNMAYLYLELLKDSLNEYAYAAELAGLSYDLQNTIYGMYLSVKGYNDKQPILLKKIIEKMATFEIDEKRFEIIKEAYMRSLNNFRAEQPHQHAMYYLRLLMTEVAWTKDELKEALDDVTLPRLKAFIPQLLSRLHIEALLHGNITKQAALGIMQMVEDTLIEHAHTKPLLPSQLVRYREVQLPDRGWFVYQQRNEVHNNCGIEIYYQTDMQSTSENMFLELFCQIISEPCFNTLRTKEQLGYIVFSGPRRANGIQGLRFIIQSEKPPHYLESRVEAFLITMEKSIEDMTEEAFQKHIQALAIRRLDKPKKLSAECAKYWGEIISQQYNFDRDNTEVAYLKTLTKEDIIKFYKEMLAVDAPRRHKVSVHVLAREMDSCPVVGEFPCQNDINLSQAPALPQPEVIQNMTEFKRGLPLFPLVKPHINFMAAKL
IDE act: IDE (human) activation, cell-based. P14735. HEK cells, FAbeta-B cleavage, fluorescence polarization; 0% vehicle, 100% cell-free pure enzyme wells. activation, % at 5.96 µM. 340,000 tested, 0.073% active. AID 493087;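 active = activation above the mean of all tested compounds plus 3 SD, set per screening campaign, cut at about 17% in these data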
IDE inh confirm: cellular human IDE inhibition, confirmation; shares compounds with IDE cell inh; HEK cells, FAbetaB cleavage, fluorescence polarization; inhibition, % at 5.59 µM; 1,200 tested, 51% active; AID 435028;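 active = mean inhibition across triplicate wells above the cutoff set by the earlier primary insulin-degrading enzyme screen, cut at about 16% in these data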;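 also: 0% = DMSO wells and 100% = 60 µM reference IDE inhibitor Ii1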
HEK cytotox: counter-screen for IDE inhibitors: cytotoxicity in HEK cells; shares compounds with IDE cell inh; HEK293 cytotoxicity, ATP luminescence; inhibition, % at 5.59 µM; 1,200 tested, 28% active; AID 449730; in the data active = inhibition above about 22%;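 also: 0% = vehicle wells and 100% = reference cytotoxic drug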
IDE FP artifact: fluorescence interference counter-screen for IDE inhibitors | 30 tested, under 10 active | IC50, µM | shares compounds with IDE cell inh | FP counterscreen for fluorescent artifacts, IDE probe project; call rule not given here
Active calls of the source: *; / = no result shown. A selection: hits, their analogues and other compounds. The true share with any hit is near 1.5%.

SMILES | CRFR2-BP antag | cardiac RTF act | CRFR2-BP ag | RTF Ca sens inh | IDE cell inh | IDE act | IDE inh confirm | HEK cytotox | others
CN1CCN(C2CCCCC2NS(=O)(=O)c2ccc(Cl)cc2)CC1 (centres undefined) | -1.6 | -2.9 | -0.5 | 0.9 | 6.1 | 3.5 | / | /
COc1ccc(CNC(=O)COC(=O)[C@H](Cc2ccccc2)NC(=O)c2cccs2)cc1 | 6.7 | -2.0 | -0.7 | -5.2 | 2.6 | 1.7 | / | /
CCN1CCN(CC(O)COC(c2ccccc2)c2ccccc2C)CC1 (centres undefined) | 19.2 | -4.0 | -1.5 | -13.0 | 4.2 | 5.7 | / | /
COc1ccc2[nH]c3c(N4CCC(O)(c5cccc(C(F)(F)F)c5)CC4)ncnc3c2c1 | -11.3 | 2.7 | -3.1 | -3.0 | 22.6* | -4.9 | 5.9 | 64.9*
O=C1Nc2ccccc2/C1=C/c1cccnc1 | 10.9 | 6.6 | -1.8 | -3.2 | 0.5 | 2.8 | / | /
COc1ccc(CCNC(=O)c2ccc(Cl)c(S(=O)(=O)N(C)c3ccccc3)c2)cc1 | -7.3 | -3.5 | -1.4 | -5.1 | 17.8* | -8.3 | 4.3 | 34.5*
C#CCN1C(=O)S/C(=C/C=C/c2ccc(N(C)C)cc2)C1=O | -149.8 | 21.6 | 85.2* | -37.4 | 41.2* | -43.8 | 57.0* | 26.9*
O=C(O)C1c2ccccc2C(=O)N(Cc2ccc(F)cc2)C1c1ccncc1 (centres undefined) | 4.0 | / | 5.8 | / | 16.2* | / | 6.3 | 3.6
O=C(CSc1nnc(-c2cccc(Cl)c2)n1Cc1ccco1)Nc1ccc2c(c1)OCCO2 | / | / | / | / | / | / | / | / | IDE FP artifact=>54.7
COCCN1CC(CNC(=O)c2cc(COc3ccc(C)c(C)c3)on2)CC1=O (centres undefined) | -7.0 | 3.5 | -0.4 | -1.3 | 16.9* | -14.5 | 7.0 | 11.3
COc1ccccc1C(=O)Nc1nnc(S(=O)(=O)N2CCC(C)CC2)s1 | -14.4 | -1.3 | -0.4 | -2.2 | 3.5 | 3.0 | / | /
Cc1csc2c(N3CCN(C(=O)Nc4ccc(Cl)c(Cl)c4)CC3)ncnc12 | -8.2 | 2.6 | -1.1 | -7.0 | 21.2* | -20.6 | 8.9 | 9.4
CC(=O)C1(C)C(=O)N(c2ccc(F)cc2)C(=O)N1c1ccc(F)cc1 (centres undefined) | 19.9 | -4.5 | -0.1 | 4.7 | / | 4.4 | / | /
C#CCOCCOCCOCCNc1nc(N2CCN(C(=O)[C@H]([C@@H](C)CC)n3cc([C@@H](N)CC(C)C)nn3)CC2)nc(N2CCN(C(=O)[C@H](Cc3ccc(O)cc3)n3cc([C@@H](N)C(C)CC)nn3)CC2)n1 (some centres undefined) | 7.5 | -1.6 | -1.7 | -6.0 | 16.1* | 0.6 | 3.3 | 6.4
CCN(CC)c1ccc(/C=C2/C(=O)ON=C2C)cc1 | -47.1 | 7.5 | 16.9 | -33.0 | 11.7 | -23.8 | / | /
COc1cccc(C(=O)Nc2ccc(-c3nnc(-c4ccco4)o3)cc2)c1 | -5.5 | -6.7 | 0.2 | -4.8 | 22.2* | -9.0 | 9.0 | 22.9*
O=C(O)[C@H](Cc1ccccc1)Nc1ccc([N+](=O)[O-])cn1 | -6.9 | -4.2 | 0.6 | -0.6 | 2.7 | 2.7 | / | /
CCOc1cc(/C=C2\SC(=S)N(Nc3ccccc3)C2=O)ccc1O | -7.4 | 7.7 | 14.4 | -14.0 | 53.2* | -77.7 | 128.1* | 7.4
O=C(O)CN1C(=O)/C(=C\c2cn(CC(=O)N3CCOCC3)c3ccccc23)SC1=S | -51.7 | 134.2* | 69.3* | -154.1 | 67.0* | -108.4 | 114.2* | 9.0
N#C/C(=C/c1ccc(O)c(O)c1)c1nc2ccccc2[nH]1 | -31.1 | 11.7 | 19.7 | -36.5 | 47.2* | -48.6 | 93.0* | 9.0
Cc1ccccc1-n1c(SCc2csc(Nc3ccccc3)n2)nnc1-c1cccnc1 | -12.1 | -10.8 | 0.4 | -3.7 | 21.4* | -13.2 | 7.3 | 20.5
CCN(C(=O)COC(=O)/C=C/c1c(C)nn(-c2ccccc2)c1C)c1c(N)n(Cc2ccccc2)c(=O)[nH]c1=O | -11.2 | 2.3 | 5.4 | -12.3 | / | 1.2 | / | /
CC(C)(C)n1nnnc1C(c1ccc(F)cc1)N(Cc1ccc(F)cc1)Cc1ccco1 (centres undefined) | -33.4 | -1.1 | -0.6 | 3.0 | 0.9 | 2.6 | / | /
Cc1ccccc1-n1sc2cc(F)ccc2c1=O | 20.9 | -3.2 | 27.5 | -3.7 | 72.0* | -45.9 | 16.8* | 80.5*
Cc1ccc(OCc2cc(C(=O)NCCn3cccn3)no2)cc1C | 1.4 | -3.6 | -2.7 | -12.2 | 2.7 | -2.0 | / | /
SMILES | CRFR2-BP antag | cardiac RTF act | CRFR2-BP ag | RTF Ca sens inh | IDE cell inh | IDE act | IDE inh confirm | HEK cytotox | others
COC(=O)c1cc(Sc2cccc(Cl)c2Cl)ccn1 | -4.0 | 9.0 | -2.6 | -1.9 | 18.5* | -14.1 | -0.2 | 12.2
CCOc1ccc(-c2c(C(=O)N/N=C/c3ccc(OC)cc3)nnn2-c2nonc2N)cc1 | -168.8 | -10.3 | 1.2 | -0.2 | 19.6* | 4.4 | 4.4 | 7.3
CCOC(=O)Nc1nnc(CCc2ccccc2)s1 | -33.9 | -4.1 | 2.1 | -24.5 | 3.5 | 0.0 | / | /
CN(C)S(=O)(=O)c1cccc(-n2sc3ccccc3c2=O)c1 | 5.7 | 2.7 | 8.2 | -3.6 | 94.0* | -18.7 | 30.9* | 51.8*
O=C1CC(=O)N(Cc2ccco2)C(=O)N1 | -2.2 | -9.9 | 11.3 | 5.1 | 21.3* | -17.8 | 13.3 | 5.4
N#C/C(=C(/O)CSc1ccccn1)c1nc2ccccc2s1 | 14.5 | 5.5 | 4.0 | -3.2 | 30.4* | -1.0 | 4.5 | 6.2
COc1ccc(-c2nc(C(=O)Nc3cccc(C(F)(F)F)c3)cs2)cc1 | / | / | / | / | / | / | / | / | IDE FP artifact=>54.7
CC(=O)N(C1=C(Cl)C(=O)c2ccccc2C1=O)C1CCCCC1 | 3.6 | -3.3 | -1.8 | -0.7 | 49.8* | -68.3 | 63.6* | 123.8*
Cc1cccc(Cl)c1NC(=O)N1CCN(c2ccnc3cc(Cl)ccc23)CC1 | -20.2 | 7.1 | 0.1 | -1.4 | 23.8* | -23.7 | 11.2 | 21.2
NS(=O)(=O)c1ccc(CCNC(=O)CSc2nc3ccccc3c(=O)n2CCN2CCOCC2)cc1 | 14.5 | -2.5 | -0.7 | 0.3 | 6.1 | 1.7 | / | /
O=C1/C(=C\c2c(NCCOCCO)nc3ccccn3c2=O)SC(=S)N1Cc1ccco1 | -97.3 | 39.9* | 102.3* | -59.2 | 98.5* | -69.4 | 79.8* | 15.3
Cc1ccc(S(=O)(=O)N/N=C/c2ccccc2O)cc1 | 3.9 | 2.8 | -1.2 | -10.8 | -2.3 | 2.8 | / | /
Cc1ccc(/C=C2\Oc3cc(OCC(=O)NN)ccc3C2=O)o1 | 0.8 | 1.3 | 0.3 | -13.0 | / | -4.1 | / | /
